system: HepG2; experiment: GSK_TCMDC: Percent inhibition of human HepG2 cell line. Test compounds present at 10uM.; format: functional

SMILES | Inhibition
CS(=O)(=O)c1ccc2[nH]c(-c3cc(-c4ccc(OCCN5CCOCC5)cc4)cnc3N)nc2c1.O=C(O)C(F)(F)F | 43%
C=CCn1c(=N)c(C(=O)NCc2ccc(F)cc2)cc2c(=O)n3cccc(C)c3nc21 | 16%
CN1CCN(C(=O)CN2CCC3(CCC2=O)NC(=O)c2ccccc2O3)CC1 (stereo not given) | 0%
CCNc1cc(C(=O)N[C@@H](Cc2ccccc2)[C@H](O)CNC2CCC(C(C)(C)C)CC2)cc(N2CCCC2=O)c1 (stereo not given in full) | 38%
COc1ccc2c(NN=CC=Cc3ccccc3)ccnc2c1 | 9%
O=[N+]([O-])c1ccc(/C=N/O)nc1 | 80%
Cc1cccc2nc(-c3cccc(-c4cccc(CNC(C)C)c4)c3)[nH]c12.O=C(O)C(F)(F)F | 29%
CCc1cc(Br)c(CNCCCNc2cc(=O)c3ccccc3[nH]2)s1.Cl | 6%
N#CC(CC(=O)c1ccc(Cl)cc1)c1cccc(F)c1 (stereo not given) | 5%
COc1cc(Br)c(NC(=O)Nc2ccc(C(F)(F)F)c(O[C@@H]3CCN(C)C3)c2)cc1OC.Cl | 10%
CC(C)C[C@@H](C(=O)N[C@@H](CCCCNC(=O)OCc1ccccc1)C(=O)Nc1nccs1)[C@H](C)N(O)C=O | 0%
O=C(N[C@@H](CC1CCCCC1)C(=O)NCCN1CCCCC1)c1ccc(O)c(-c2ccc(Cl)c(Cl)c2)c1 | 14%
N=C(N)NN=CC(=O)Nc1ccc(Br)cc1.O=S(=O)(O)O | 5%
Cc1ccc2[nH]c3c(NCCCN(C)C)ncnc3c2c1 | 1%
CC(C)(C)c1ccc(S(=O)(=O)Nc2cc(Cl)ccc2Cn2ccc(N3CCNCC3)nc2=O)cc1.O=C(O)C(F)(F)F | 0%

Source: ChEMBL document CHEMBL1157539, “Thousands of chemical starting points for antimalarial lead identification” (Nature, 2010)
